CBFb-RUNX1 inh: CBF-beta/RUNX1 interaction disruption | 230,000 tested, under 10 active | Potency, µM (titrated, usually from 59.8 µM), without a hit: at the highest dose activity, negative = inhibition, hits mostly inhibitors | AlphaScreen CBFb-His/RUNX1-biotin binding, biochemical | Q01196+Q13951; also: % of control where 0% means no effect
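Interaction loss through any mechanism counts as activity. Pre-formed complex of His-CBF-beta and biotin-RUNX1 (30 nM apiece) is incubated with compound 15 min, then with 50 ng nickel and 50 ng streptavidin beads for 90 min before AlphaScreen detection.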
L3MBTL1 inh: L3MBTL1 (human) inhibition; Q9Y468; AlphaScreen L3MBTL1–H3K9me1 peptide binding; Potency, µM (highest dose often 57.1 µM), for the others: at the top dose activity, negative = inhibition, hits mostly inhibitors; 0.66% of 230,000 active; AID 485360; also: potency is read from the fitted curve at half-maximal effect; % is scaled to controls: 0 for no effect and ±100 for the full control effect; nearly all actives have a fitted effect of over 60% in size
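L3MBTL1 50 nM + b-AHA-H3(1-15)K9me1 75 nM, 30 min RT; compound added, 30 min RT; streptavidin donor/Ni-chelate acceptor beads 10 ug/mL each final, 30 min RT dark; AlphaScreen read.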
CtBP-E1A inh: inhibitors of CtBP/E1A interaction. 0.49% of 340,000 active. AID 651724. AlphaScreen GST-E1A/His-CtBP binding, 1536-well; active compounds read low. activity change, % (test concentration not listed); in the data active = activity change below about -65%; inconclusive = mostly about -30% to -63%; also: % is scaled to controls: 0 for no effect and ±100 for the full control effect
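Protein mix (5X: 125 nM each GST-E1A, His-CtBP) was incubated with pinned compound 2 h at 37 deg C in dark, in 50 mM Tris pH 8.0 buffer with 300 mM NaCl. Glutathione donor and nickel acceptor beads followed; AlphaScreen signal read after 1 h.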
Six1-Eya2 blk: inhibitors of human Six1/Eya2 interaction. AlphaScreen GST-Six1/His-Eya2 binding, biochemical; active compounds read low. AID 651725. 0.56% of 360,000 active. activity change, % (no concentration beside the values); in the data active = activity change below about -65%; inconclusive = mostly about -30% to -63%; also: % is scaled to controls: 0 for no effect and ±100 for the full control effect
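GST-Six1 + His-Eya2 (5X stock: 250/500 nM); Tris pH 8.0, 300 mM NaCl, 0.05% BSA, 0.02% Tween 20; GSH donor/Ni acceptor beads; 1 h 37 °C dark; AlphaScreen readout.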
MBNL1-CUG inh: blocks human MBNL1 binding to CUG repeat RNA. 0.036% of 280,000 active. Q9NR56. Potency, µM (doses to about 57.5 µM), for inactives: at the highest dose activity change, negative = inhibition, actives largely listed as inhibitors. AID 2675. TR-FRET MBNL1-His/biotin-(CUG)12 binding, 665/545 ratio; active = well fitted inhibition curve with a large enough effect in the signal ratio, with a control signal flat, not every such curve was filed as active; inconclusive = small, poorly fitted or top-dose-only effect, or effect the other way, or a change in a side signal; inactive = no such curve, though single readings can be large or run the other way; the % refers to the signal ratio; also: potency is read from the fitted curve at half-maximal effect; % is scaled to controls: 0 for no effect and ±100 for the full control effect
Target sequence (Q9NR56 whole entry, looked up): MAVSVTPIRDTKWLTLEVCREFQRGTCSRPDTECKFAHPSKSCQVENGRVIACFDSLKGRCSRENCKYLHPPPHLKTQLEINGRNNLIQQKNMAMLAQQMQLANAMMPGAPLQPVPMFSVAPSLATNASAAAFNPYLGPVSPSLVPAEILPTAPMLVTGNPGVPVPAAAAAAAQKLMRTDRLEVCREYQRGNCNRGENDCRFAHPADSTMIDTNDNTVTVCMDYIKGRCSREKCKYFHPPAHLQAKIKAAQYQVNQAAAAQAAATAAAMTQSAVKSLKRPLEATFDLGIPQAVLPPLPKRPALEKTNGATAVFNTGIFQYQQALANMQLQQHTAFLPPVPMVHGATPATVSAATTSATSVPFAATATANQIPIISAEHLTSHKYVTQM
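Compounds (final 92 nM to 58 uM) are added to His-tagged MBNL1 and biotin-(CUG)12, then terbium anti-His antibody and streptavidin-XL665 (5 nM final). After 60 min at room temperature, the 665/545 nm ratio is read.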
Eya2 inh: blocks the phosphatase activity of human Eya2 | O00167 | recombinant Eya2, OMFP fluorescence dephosphorylation (OMFP is methylfluorescein phosphate) | Potency, µM (series often up to 76.9 µM), inactives show at the highest dose activity, negative = inhibition, actives largely listed as inhibitors | 0.006% of 330,000 active | AID 488837; also: potency is read from the fitted curve at half-maximal effect; % is scaled to controls: 0 for no effect and ±100 for the full control effect
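Eya2 (0.2 uM) preincubated 10 min at ambient with compound, then OMFP substrate added at 50 uM; 10 min reaction in 50 mM HEPES pH 7.5, 50 mM NaCl, 5 uM MgCl2, 0.05% BSA, 1 mM DTT. Fluorescence read at Ex 485/Em 525 nm.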
An asterisk follows results filed as active. Most compounds without a hit are left out; they make up all but 0.89% or so of the library. Unless noted, calls follow the shape of the dose curve; as a rule, active = well fitted curve in the direction sought with a large enough effect; inconclusive = small, poorly fitted or top-dose-only effect, or another doubt; inactive = no such curve, though single readings can be large; an effect the other way counts as inactive or inconclusive.

For O=C1c2cccc(NCCCNCCO)c2C(=O)c2cccc(NCCCNCCO)c21 the results were CtBP-E1A inh -79.2* and Six1-Eya2 blk -70.7*.
Screening O=C(Nc1cccc(-c2nn[nH]n2)c1)c1ccc(Br)s1 returned CtBP-E1A inh -68.6*, Six1-Eya2 blk inconclusive, MBNL1-CUG inh 22.5% and Eya2 inh 4.6%.
`c1ccc(CNCCC(Cc2ccccc2)c2ccco2)cc1` (stereo not drawn) gave CBFb-RUNX1 inh 9.2%, L3MBTL1 inh -16.3%, CtBP-E1A inh 3.3, Six1-Eya2 blk -23.7, MBNL1-CUG inh -1.9% and Eya2 inh inconclusive.
Oc1c(Cl)cc(Cl)cc1CNc1nccs1 was read as L3MBTL1 inh 5.5%, CtBP-E1A inh -82.8*, Six1-Eya2 blk -65.2*, MBNL1-CUG inh -2.7% and Eya2 inh -12.5%.
Screening C[C@H](CO)N1C[C@H](C)[C@@H](CN(C)C(=O)Nc2ccc3c(c2)OCO3)Oc2c(NC(=O)Nc3ccc4c(c3)OCO4)cccc2C1=O returned L3MBTL1 inh -3.2%, CtBP-E1A inh -13.1, Six1-Eya2 blk -13.8 and Eya2 inh 6.2%.
O=C(OCC#CCSc1nnc(-c2ccc([N+](=O)[O-])cc2)o1)c1cccs1 was read as CBFb-RUNX1 inh inconclusive, CtBP-E1A inh inconclusive, Six1-Eya2 blk inconclusive, MBNL1-CUG inh inconclusive and Eya2 inh 17.8%.
`COc1ccccc1C(=O)NCC(=O)N/N=C/c1cc(Br)ccc1OC(=O)/C=C\c1ccco1` gave CBFb-RUNX1 inh -13.7%, L3MBTL1 inh -14.9%, Six1-Eya2 blk -74.2* and Eya2 inh 0.8%.
Screening O=C(Nc1cccc(S(=O)(=O)NC2=NCCCCC2)c1)c1cc(-c2ccncc2)nc2ccccc12 returned CBFb-RUNX1 inh -20.5%, L3MBTL1 inh -4.9%, Six1-Eya2 blk -0.5, MBNL1-CUG inh 19.7% and Eya2 inh -3.6%.
CCOc1cc(C(=O)Nc2ccc(C(=O)NCCN(CC)CC)cc2)ccc1OCC(=O)N1CCOCC1 was read as L3MBTL1 inh 2.7%, CtBP-E1A inh 3.2, Six1-Eya2 blk -3.2 and Eya2 inh 9.3%.
Screening O=C(CN1CCOCC1)N/N=C/C(Br)=C\c1ccccc1 returned CBFb-RUNX1 inh 5.5%, L3MBTL1 inh -0.4%, CtBP-E1A inh -81.4*, Six1-Eya2 blk -21.6, MBNL1-CUG inh inconclusive and Eya2 inh -10.1%.
Screening Cc1nnc(SCC(=O)c2c(N)n(C)c(=O)n(C)c2=O)[nH]c1=O returned CBFb-RUNX1 inh 4.0%, L3MBTL1 inh -3.7%, CtBP-E1A inh -72.7*, Six1-Eya2 blk inconclusive, MBNL1-CUG inh 0.4% and Eya2 inh -13.4%.
Screening Nc1cccc2nsnc12 returned CBFb-RUNX1 inh 0.2%, L3MBTL1 inh 2.2%, CtBP-E1A inh -7.7, Six1-Eya2 blk 0.4, MBNL1-CUG inh 11.2% and Eya2 inh 8.3%.
For COC(=O)c1ccc(/C=C2\CCn3c2nc2cc(C(=O)O)ccc2c3=O)cc1 the results were CtBP-E1A inh inconclusive, Six1-Eya2 blk -66.1*, MBNL1-CUG inh inconclusive and Eya2 inh -3.7%.
COc1ccc(/C=C\C(=O)NCC(=O)N/N=C/c2ccc(O)cc2O)cc1 was read as CBFb-RUNX1 inh -20.7%, L3MBTL1 inh inconclusive, CtBP-E1A inh -17.5, Six1-Eya2 blk -88.0*, MBNL1-CUG inh inconclusive and Eya2 inh -22.1%.
For COc1cccc(/C=N/NC(=O)COc2cccc3cccnc23)c1O the results were CBFb-RUNX1 inh 3.1%, L3MBTL1 inh 8.7%, CtBP-E1A inh -79.9*, Six1-Eya2 blk inconclusive, MBNL1-CUG inh 7.8% and Eya2 inh -0.4%.
Cc1[nH]c(C)c(S(=O)(=O)N2CCN(c3ccc(Cl)cc3)CC2)c1C(=O)N1CCCC1 was read as Six1-Eya2 blk -4.1, MBNL1-CUG inh -2.4% and Eya2 inh -13.0%.

Screening data: PubChem, National Center for Advancing Translational Sciences (NCATS)
